PubChem BioAssay AID488847 (NMMLSC, 2010)
Screen size: about 330,000 compounds; about 1,900 (0.58%) were called active.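 How the source made its calls: active means inhibition of aptamer binding above 40%, roughly 3 SD of noise, on plates passing a quality check; inactive means the rest.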 The sample as a whole holds a higher share of actives than the screen did.

target: Beta-adrenergic receptor kinase 1 (Homo sapiens) (UniProt P25098); assay: compounds blocking aptamer binding on GRK2 – biochemical, human GRK2, bead flow cytometry, HTS, primary screen (AID 488847); conditions: FAM-aptamer displacement from GRK2, at 10 µM, active compounds read high;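 further: median bead fluorescence of bound FAM aptamer so fluorescent compounds give negative values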
Sequence (P25098 whole entry, looked up): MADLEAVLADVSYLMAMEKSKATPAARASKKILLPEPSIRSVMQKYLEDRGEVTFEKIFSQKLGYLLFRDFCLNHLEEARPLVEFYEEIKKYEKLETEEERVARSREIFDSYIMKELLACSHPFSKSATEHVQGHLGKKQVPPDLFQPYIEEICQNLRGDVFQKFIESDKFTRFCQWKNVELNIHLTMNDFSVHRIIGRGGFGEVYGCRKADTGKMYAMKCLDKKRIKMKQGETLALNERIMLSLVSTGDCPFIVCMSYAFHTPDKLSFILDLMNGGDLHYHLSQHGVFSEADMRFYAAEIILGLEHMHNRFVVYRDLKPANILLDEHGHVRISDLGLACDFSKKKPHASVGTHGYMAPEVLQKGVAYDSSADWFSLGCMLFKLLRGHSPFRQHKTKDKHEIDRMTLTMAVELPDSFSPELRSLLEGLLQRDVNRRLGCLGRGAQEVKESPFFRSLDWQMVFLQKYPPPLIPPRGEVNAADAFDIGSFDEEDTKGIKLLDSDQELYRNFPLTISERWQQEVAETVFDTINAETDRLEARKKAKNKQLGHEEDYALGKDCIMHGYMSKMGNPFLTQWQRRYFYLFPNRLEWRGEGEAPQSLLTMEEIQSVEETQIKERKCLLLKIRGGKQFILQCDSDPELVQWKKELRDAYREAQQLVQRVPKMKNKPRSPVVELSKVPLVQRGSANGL

Inhibition of aptamer binding, inactive:
CC(C)c1ccc(/C=C2\NC(=O)NC2=O)cc1 0%
CC(=O)N1CCC(C(=O)Nc2nc(-c3ccccc3)ns2)CC1 0%
Cc1cc(/C=C2/SC(=O)N(CC(=O)OC(C)C)C2=O)c(C)n1C 2%
O=C(CSc1nc2ccccc2c(=O)n1Cc1ccc(F)cc1)NCC1CCCO1 (stereo unspecified) 0%
COc1ccc(S(=O)(=O)N2CCOCC2)cc1C(=O)NC1CCCCC1 3%
CC(NCc1cccs1)C(=O)Nc1cc(Cl)cc(Cl)c1 (stereo unspecified) 0%
COc1cc(OC)cc(C(=O)Nc2nnc(SCC(=O)NCC3CCCO3)s2)c1 (stereo unspecified) 0%
Fc1ccc(CNc2nc3ccccc3n3nnnc23)cc1 2%
CCN1C(=O)[C@H]2[C@@H](c3ccc(-c4ccc(F)cc4)cc3)N[C@@](Cc3ccccc3)(C(=O)OC)[C@H]2C1=O 0%
COc1ccc(-c2ocnc2C(=O)Nc2ccc3c(c2)CCC3)cc1 8%
CC1CCC(NC(=O)c2ccc(N3CCCC3=O)cc2)CC1 (stereo unspecified) 0%
CC(=O)N1CCc2cc(Br)cc(S(=O)(=O)CCC(=O)Nc3c(C)n(C)n(-c4ccccc4)c3=O)c21 0%
Cc1cc(OCC(=O)N(C)c2c(N)n(Cc3ccccc3)c(=O)[nH]c2=O)c(C(C)C)cc1Cl 1%
CCOC(=O)c1cc2c(n(-c3ccc(C)cc3)c1=O)CCCC2=O 0%
COc1ccc(CCNC(=O)c2ccc(CS(=O)(=O)c3ccc(Br)cc3)o2)cc1OC 1%
COc1ccccc1NC(=O)C1CCN(C(=O)c2ccc(C(C)(C)C)cc2)CC1 0%
CC(Oc1ccc(F)cc1)C(=O)N1CCN(c2ncccn2)CC1 (stereo unspecified) 6%
Cc1cccc(Cn2c(N3CCN(c4ccccc4)CC3)nc3c2c(=O)n(C)c(=O)n3C)c1 0%
CCc1cccc(CC)c1NC(=S)NCc1ccc2[nH]c(C)cc2c1 0%
Cc1ccccc1NC(=O)c1cnn(-c2ccccc2)c1NC(=O)c1ccco1 3%
CCSc1nc(O)c(C(c2cccc(OC)c2)c2c(O)nc(SCC)[nH]c2=O)c(=O)[nH]1 9%
O=C(c1noc2c1CCCC2)N1CCc2ccccc2C1 0%
CC(=O)Oc1ccccc1C(=O)Nc1ncc([N+](=O)[O-])s1 5%
Fc1ccccc1Cc1ccc(Cl)nn1 0%
O=c1c([N+](=O)[O-])cccn1Cc1ccc(F)cc1Cl 0%
COc1cccc(/C=C(/CC(=O)Nc2ccc(N3CCOCC3)cc2)c2nc3ccccc3s2)c1 0%
COC(=O)c1ccc(C)c(NC(=O)Cn2c(C)csc2=O)c1 0%
COc1cc(NC(=O)c2[nH]cnc2C(N)=O)cc(C(=O)Nc2cccc(C(F)(F)F)c2)c1 0%
OCCC1CN(Cc2ccc(Oc3ncccn3)cc2)CCN1CCc1ccccc1 (stereo unspecified) 0%
O=C(c1ccc(F)cc1)N1CCCC(C(=O)N2CCCCC2)C1 (stereo unspecified) 1%
N#Cc1c(-c2ccccc2)nc(SCc2ccc([N+](=O)[O-])cc2)[nH]c1=O 5%
COc1ccc(OC)c(CNC(=O)Cn2nc(C)c3c(C)n(-c4ccc(C)cc4)nc3c2=O)c1 0%
O=C(CSCc1ccc([N+](=O)[O-])cc1)NCCSCc1ccccc1 0%
Cc1cccc2nc(CNc3ccc(F)cc3)cn12 2%
CCCCn1c(SCC(=O)N2CCOCC2)nc2c1c(=O)n(C)c(=O)n2C 0%
Cc1nn(Cc2ccc(Cl)c(Cl)c2)c(C)c1NC(=O)c1cc(C2CC2)on1 0%
O=C1[C@@H]2C(c3cccnc3)=NO[C@@H]2C(=O)N1c1ccc(Cl)cc1Cl 4%
CC1CCN(CC(=O)Nc2nccs2)CC1 1%
Cc1nn(Cc2ccc(F)cc2)c(C)c1NC(=O)c1cccnc1Cl 5%
CC1CCN(CC(O)COc2ccc(C(=O)c3ccccc3)cc2)CC1 (stereo unspecified) 0%
O=C(COC(=O)c1ccccc1)Nc1cccc(S(=O)(=O)N2CCOCC2)c1 1%
COc1ccccc1N(C)S(=O)(=O)c1ccc(Cl)c(C(=O)Nc2ccncc2)c1 0%
CCC(C)(C)N=C(NC#N)Nc1cccnc1 0%
COC(=O)N/N=C/c1ccc(-c2ccc(Cl)c(Cl)c2)o1 0%
O=C(CNC(=O)COc1ccccc1)NCCc1ccccn1 0%
CCCCc1nc2ccccc2c(=O)n1NC(=O)c1c(O)c2cccc3c2n(c1=O)CC3 0%
O=C(Cc1ccc(Br)cc1)NCCc1ccccc1 1%
O=C(C1CCC1)N1CCc2cc(S(=O)(=O)NCc3cccnc3)ccc21 0%
COc1cccc2c1OCC(C(=O)NCc1ccc(Cl)cc1Cl)=C2 0%

Inhibition of aptamer binding, active:
CCOC(=O)C1=C(N)N(c2ccc(C)cc2)C2=C(C(=O)CCC2)C1c1cccs1 (stereo unspecified) 45%
C=C(C)C(=O)Nc1cccc(C2=NOC3(C2)C[C@H](C(N)=O)N(C(=O)C(c2ccccc2)c2ccccc2)C3)c1 (stereo partly specified) 91%
C=CC1=C(C(=O)O)N2C(=O)[C@@H](NC(=O)/C(=N\OCC(=O)O)c3csc(N)n3)[C@H]2SC1 66%
O=c1[nH]c(SCc2ccccc2)nnc1-c1ccccc1 80%
CCCCn1nc(C(=O)OCC(=O)Nc2sccc2C(N)=O)c2ccccc2c1=O 84%
COc1ccc(Nc2cc(Sc3ccc(OC)cc3)ncn2)cc1 46%
COc1ccccc1NC(=O)CSc1nc2sc3c(c2c(=O)n1-c1ccccc1)CCN(C)C3 56%
O=C(COC(=O)c1ccc(O)cc1O)c1ccc2c(c1)OCCO2 44%
CCC(=C/c1sc2ccc3ccccc3c2[n+]1C)/C=C1\Sc2ccc3ccccc3c2N1C 100%
CCN1/C(=C/c2ccc3ccc(C)cc3[n+]2CC)Sc2ccccc21 94%
CCOCCCNC(=O)c1ccc(CS(=O)(=O)c2cccc(C(F)(F)F)c2)o1 48%
Cc1csc(=O)n1CC(=O)OCC(=O)N(CC(C)C)c1c(N)n(Cc2ccccc2)c(=O)[nH]c1=O 98%
